# Screens from PubChem BioAssay.
# An excerpt weighted towards active compounds, which were near 2.4% of everything screened.
# TLR9-MyD88 block: blocks human TLR9 binding to MyD88 | Q9NR96+Q99836 | CHO BLA complementation TLR9-MyD88, CCF4 FRET ratio | inhibition, % at 4.98 µM | actives 0.21% (n = 340,000) | AID 504734;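 active = inhibition above the mean over all tested compounds plus 3 SD, cut at about 21% in these data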;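 note: 0% = DMSO only wells and 100% = clavulanate BLA inhibitor control wells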
# HTR2A ag: mouse HTR2A agonism via beta-arrestin recruitment | P35363 | CHO-K1 mHTR2A beta-arrestin complementation, luminescence; percent of 30 µM serotonin response | activation, % at 7.6 µM | actives 0.66% (n = 360,000);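 active = activation above a run cutoff, the mean activation of all tested compounds plus 3 SD, cut at about 14% in these data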;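 note: 0% = plate median of compound wells and 100% = 30 µM serotonin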
# Target sequence (P35363 whole entry, looked up): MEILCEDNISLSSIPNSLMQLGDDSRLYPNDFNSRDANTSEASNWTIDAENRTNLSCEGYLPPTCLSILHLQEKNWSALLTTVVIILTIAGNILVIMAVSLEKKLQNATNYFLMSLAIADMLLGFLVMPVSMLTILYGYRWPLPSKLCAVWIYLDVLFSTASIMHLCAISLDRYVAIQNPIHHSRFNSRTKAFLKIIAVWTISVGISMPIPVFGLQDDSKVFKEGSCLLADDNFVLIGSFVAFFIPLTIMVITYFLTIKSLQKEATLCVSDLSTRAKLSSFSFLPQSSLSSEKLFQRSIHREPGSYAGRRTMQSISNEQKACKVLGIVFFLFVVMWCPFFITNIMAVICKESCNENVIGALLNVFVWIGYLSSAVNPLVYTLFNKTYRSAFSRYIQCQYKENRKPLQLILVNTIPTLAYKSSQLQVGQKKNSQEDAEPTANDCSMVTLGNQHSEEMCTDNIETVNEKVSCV
# TMEM16A act: activates or potentiates the mouse TMEM16A chloride channel; Q8BHY3; HEK293 TMEM16A/YFP-H148Q/I152L, iodide quench fluorescence; active compounds read low; B-score at 10 µM; actives 0.3% (n = 340,000);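 active = fluorescence-ratio B-score plate-corrected deviation score at least 3 library SD below zero, with starting fluorescence score within 5 deviations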;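 note: channel opened by trigger with iodide after compound preincubation; score built on the fluorescence ratio of max minus min over baseline; more negative score means more quench and so TMEM16A activation or potentiation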
# TLR4-MyD88 BLA: TLR4-MyD88 interaction inhibition in cells | HeLa CL3-4 TLR4/MyD88 BLA complementation, FRET ratio | inhibition, % at 8.4 µM | actives 0.18% (n = 200,000) | AID 861; in the data active = inhibition above about 25%;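 note: 0% = vehicle and 100% = reference inhibitor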
# ANO1 block: blocks the mouse calcium-activated chloride channel TMEM16A | Q8BHY3 | HEK293 TMEM16A/YFP iodide influx fluorescence, ionomycin | normalized B-score (activity score, 25-100; higher = stronger inhibition) at 10 µM | actives 1.2% (n = 310,000) | AID 588511;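 active = ratio plate-corrected score three or more library SD toward inhibition, starting fluorescence score within five deviations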;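 note: score derived from kinetic fluorescence span divided by baseline fluorescence per well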
# NOD2-RIPK2 inh: inhibitors of human NOD2-RIPK2 interaction | O43353 | inhibition, % at 4.98 µM | AID 624267 | CHO BLA complementation NOD2-RIPK2, CCF4 ratio | actives 0.38% (n = 360,000); in the data active = inhibition above about 21%;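 note: 0% = vehicle only and 100% = reference blocker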
# MOR ag counter: counter-screen for mouse HTR2A agonists: human mu opioid receptor agonists. shares compounds with HTR2A ag. AID 624380. actives 5.3% (n = 2,300). U2OS OPRM1 beta-arrestin PathHunter, luminescence; DMSO 0%, DAMGO 9.3 µM 100%. activation, % at 9.3 µM;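 active = mean activation above the mean of DMSO-only wells plus 3 SD, cut at about 0.5% in these data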
# HTR2A ag conf: confirmation of mouse HTR2A serotonin receptor agonists. actives 19% (n = 2,300). shares compounds with HTR2A ag. activation, % at 7.6 µM. AID 624381. CHO-K1 PathHunter beta-arrestin recruitment, luminescence; DMSO 0%, 30 µM serotonin 100%;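 active = mean activation across triplicates above the hit threshold derived in the original primary screen, cut at about 15% in these data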
# Starred values were filed as active, the others as inactive; i = inactive; x = no result given.
SMILES,TLR9-MyD88 block,HTR2A ag,TMEM16A act,TLR4-MyD88 BLA,ANO1 block,NOD2-RIPK2 inh,MOR ag counter,HTR2A ag conf
c1ccc2c(c1)ccc1nnc(-c3ccc4c(c3)OCO4)n12,-6.6,18.5*,i,-6.7,i,-14.2,-0.5,0.1
N#CC1(NC(=O)CSc2ccccn2)CCCCC1,1.5,14.6*,i,x,i,-3.7,-0.6,-3.5
CC(C)Cn1c(=O)c2ccccc2n2c(SCC(=O)N3c4ccccc4CC3C)nnc12 (configuration not stated),0.8,1.0,i,11.5,i,-23.2,x,x
Cc1ccncc1CNC(=O)c1ccccc1,-6.9,16.0*,i,x,x,-3.7,-0.2,-0.2
CCS(=O)(=O)N1CCCC(C(=O)c2ccc(OC)cc2C)C1 (configuration not stated),8.7,-1.5,i,6.1,i,-6.3,x,x
O=C(NCc1ccco1)/C(=C\c1cccs1)NC(=O)c1cccs1,-1.8,2.0,i,6.6,i,0.5,x,x
Cc1ccc(S(=O)(=O)CC(=O)Nc2nc(C(C)(C)C)cs2)cc1,1.1,18.8*,i,x,i,3.0,-0.1,-1.4
CCc1ccccc1-n1nnnc1SCC(=O)Nc1cc(C)on1,0.7,15.4*,i,x,i,-0.9,0.3,6.7
C=CCN(CC=C)S(=O)(=O)c1ccc(NC(=S)NC(=O)C2CC2)cc1,-3.3,0.2,i,x,i,5.5,x,x
CCOc1ccc(CN2CCN(C(=O)c3ccco3)CC2)cc1,-15.8,24.0*,i,x,i,-8.3,-0.2,129.5*
CC1=C(C(=O)N2CCCCCC2)CC(CC(=O)NC2CCCC2)C(=O)N1Cc1ccc(C(C)(C)C)cc1 (configuration not stated),x,14.7*,x,x,x,-1.3,-0.6,-2.3
O=C(CNC(=O)c1ccccc1F)OCCCOC(=O)CNC(=O)c1ccccc1F,-3.7,15.2*,i,x,i,-1.9,-0.2,1.6
Cc1ccccc1Nc1nc(-c2sc(NC(=O)c3ccco3)nc2C)cs1,4.1,19.4*,i,-2.1,i,2.8,-0.5,0.9
O=C(O)CCCN1C(=O)/C(=C/C=C/c2ccco2)SC1=S,4.0,-2.6,i,x,i,8.4,x,x
O=C(Cn1sc2ccccc2c1=O)Nc1ccccc1,1.3,-4.8,x,x,x,17.8,x,x
COc1cccc(OCCOCC(O)CN2CCN(Cc3ccc(Cl)cc3)CC2)c1 (configuration not stated),-0.8,-9.6,i,-13.6,i,2.7,x,x
COCCNC(=O)/C(C#N)=C/c1c(N2CCN(c3cccc(Cl)c3)CC2)nc2c(C)cccn2c1=O,-12.9,11.7,i,x,i,1.8,x,x
COc1cc(/C=C2\C(=N)N3N=C(S(C)(=O)=O)SC3=NC2=O)ccc1OC(=O)c1cccs1,4.6,5.2,i,x,i,-0.2,x,x
CCOc1ccc(CCNC(=O)c2ccccc2OCc2c(C)noc2C)cc1OCC,2.4,-1.3,i,x,i,-6.5,x,x
O=C(CCCc1ccccc1)N1CCN(C2CCCCC2)CC1,0.8,25.4*,i,x,i,-8.0,0.8*,14.3
C=CCNC(=O)/C(C#N)=C/c1c(N2CCN(c3cccc(Cl)c3)CC2)nc2c(C)cccn2c1=O,6.2,19.9*,i,x,i,-6.4,-0.7,6.0
CC1(C(=O)Nc2cccc(-n3cnnn3)c2)Cc2ccccc2C(=O)O1 (configuration not stated),-6.1,-3.4,i,x,x,3.2,x,x
O=S(=O)(Nc1ccc(-c2nc3ccccc3o2)cc1)c1ccccc1,0.2,-4.5,i,-5.7,i,8.3,x,x
O=Cc1cc2c(cc1[B-](F)(F)F)OCO2,-8.8,-0.1,x,x,x,-14.5,x,x
CC(=O)NCc1nc2ccccc2n1C(C)C,-12.9,18.1*,i,4.7,i,-20.3,-0.4,-3.0
SMILES,TLR9-MyD88 block,HTR2A ag,TMEM16A act,TLR4-MyD88 BLA,ANO1 block,NOD2-RIPK2 inh,MOR ag counter,HTR2A ag conf
NC(N)=NC(=O)Cc1c(Cl)cccc1Cl,-1.5,30.0*,i,5.8,i,-6.6,-0.7,39.8*
CCc1ccc(S(=O)(=O)Nc2ccc(N3CCN(C)CC3)cc2)cc1,2.4,-4.2,i,x,i,-5.0,x,x
Cn1nc(C(C)(C)C)cc1C(=O)N1CCCCC1c1cc(C(=O)NCc2cccnc2)no1 (configuration not stated),x,14.5*,x,x,x,-10.0,-0.2,0.5
Cc1cc(C)nc(SC2=CS(=O)(=O)c3ccccc32)n1,12.8,-2.0,i,7.5,i,0.8,x,x
O=C(NCCO)/C(=C\c1cccs1)NC(=O)c1cccs1,3.6,23.7*,i,16.1,i,2.2,-0.3,-2.3
CCC(c1nnnn1C(C)(C)C)N1CCN(C/C=C/c2ccccc2)CC1 (configuration not stated),x,15.3*,x,x,x,-10.8,0.2,38.5*
CCC(C)NC(=O)C1CC(c2ccc(OC)cc2)=NO1 (configuration not stated),-5.9,0.2,i,-4.4,i,0.4,x,x
CCCOc1ccc(C(=O)Nc2ccc(CN3CCOCC3)cc2)cc1,7.7,-0.2,i,x,i,2.9,x,x
Cn1c(=O)n(C)c2cc(/C=C3/SC(=O)N(CC(=O)N4CCOCC4)C3=O)ccc21,-4.1,17.0*,i,-12.8,i,-3.5,-0.5,-1.0
CN(CC(=O)Nc1ccccc1Br)C(=O)c1cc2c(s1)CCCCC2,-7.8,17.1*,i,x,i,0.7,-0.3,0.4
COc1ccc(Cl)cc1NC(=O)COC(=O)c1ccc(Cl)nc1,-3.1,-0.4,i,x,x,-0.2,x,x
COCCNC(=O)c1noc2c1CCc1cc(OC)ccc1-2,-8.3,0.5,i,16.7,i,-9.1,x,x
COc1ccc(CCNC(=O)c2cccc(S(=O)(=O)N3CCOCC3)c2)cc1OC,-0.2,15.9*,i,x,x,-6.1,-0.4,-1.3
